Structures are written as SMILES. The source made the active and inactive calls.

Assay [1] can be described thus: small molecules captured by biotinylated probe aFSTL3 – biochemical, small-molecule microarray, fluorescence 635/667, stem cell growth factor project, primary screen (AID 1064).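 Further: measures binding of the biotinylated anti-FSTL3 antibody to printed compounds.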 Particulars: higher = more signal.
The nature of assay [2]: binders from COS7 lysate, DM2A8 probe, primary screen, torsin A project, cell lysate, small-molecule microarray, fluorescence 635/667 (AID 1065). Particulars: higher = more signal, COS7 lysate expressing mutant human TOR1A.
A short description of assay [3]: small molecules captured by biotinylated probe aFGF2 – biochemical, small-molecule microarray, fluorescence 635/667, stem cell growth factor project, primary screen (AID 1067).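 Further: measures binding of biotinylated aFGF2 protein to printed compounds on slides; z-score merges feature fluorescence and signal-to-noise across triplicate slides.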 Particulars: higher = more signal.
Assay [4] can be described thus: small molecules captured by biotinylated probe aFGF10 – biochemical, small-molecule microarray, fluorescence 635/667, stem cell growth factor project, primary screen (AID 1071).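 Further: score merges 667 nm spot intensity and signal to noise from triplicate slides.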 The following applies: higher = more signal.
In assay [5] the target is Neurogenic locus notch homolog protein 2 (Homo sapiens) (UniProt Q04721). Put plainly: small molecules binding Notch2 protein – biochemical, small-molecule microarray, 635 nm fluorescence, stem cell growth factors, primary screen (AID 1073). Particulars: higher = more signal.
The target in assay [6] is Pro-neuregulin-1, membrane-bound isoform (Homo sapiens) (UniProt Q02297). Put plainly: small molecules binding neuregulin-1 protein – biochemical, small-molecule microarray, fluorescence 635/667, psychiatric disease protein project, primary screen (AID 1075).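 Further: score combines 667 nm spot fluorescence with signal to noise.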 The following applies: NRG1 binding, 635 nm fluorescence, higher = more signal.
Chain of Pro-neuregulin-1, membrane-bound isoform (Homo sapiens) (Q02297 whole entry, looked up, the tested form may be a part, canonical isoform): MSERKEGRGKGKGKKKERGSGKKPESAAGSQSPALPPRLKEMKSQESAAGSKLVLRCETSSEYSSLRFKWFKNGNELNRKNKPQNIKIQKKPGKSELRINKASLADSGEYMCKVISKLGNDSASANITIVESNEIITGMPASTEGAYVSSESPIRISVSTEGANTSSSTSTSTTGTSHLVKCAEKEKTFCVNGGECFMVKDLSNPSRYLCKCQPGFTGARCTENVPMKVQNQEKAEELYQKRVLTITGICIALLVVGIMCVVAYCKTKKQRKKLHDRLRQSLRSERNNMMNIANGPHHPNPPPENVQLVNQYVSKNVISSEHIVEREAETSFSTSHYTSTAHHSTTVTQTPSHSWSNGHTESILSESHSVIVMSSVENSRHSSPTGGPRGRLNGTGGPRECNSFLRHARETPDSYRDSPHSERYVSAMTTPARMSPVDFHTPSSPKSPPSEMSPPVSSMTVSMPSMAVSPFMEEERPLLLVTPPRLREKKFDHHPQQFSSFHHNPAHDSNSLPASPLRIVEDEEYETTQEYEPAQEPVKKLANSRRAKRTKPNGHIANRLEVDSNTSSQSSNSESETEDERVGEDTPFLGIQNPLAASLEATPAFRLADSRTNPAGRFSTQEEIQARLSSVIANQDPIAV
The subject of assay [7] is Neuregulin-1 EGF-like domain. Kind of assay: small molecules binding NRG1 EGF domain – biochemical, small-molecule microarray, 635 nm fluorescence, primary screen (AID 1081).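 Further: binding of the protein to compounds printed on small-molecule microarray slides.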 The following applies: higher = more signal.
The nature of assay [8]: FRG1 expression reporter modulators in myotubes – cell-based, C2C12 myotubes, firefly/Renilla luciferase, luminescence, FRG1 inhibition for FSHD, primary screen (AID 1084). Particulars: FRG1 promoter luciferase, higher = more signal, called active from +8 up or from −8 down.
A short description of assay [9]: small molecules captured by biotinylated probe aFST – biochemical, small-molecule microarray, fluorescence 635/667, stem cell growth factor project, primary screen (AID 1086).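 Further: score merges 667 nm fluorescence with signal-to-noise of each printed compound spot.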 The following applies: higher = more signal.
Assay [10] can be described thus: binders of probe aHhip on microarray, primary screen, stem cell growth factor project, biochemical, small-molecule microarray, fluorescence 635/667 (AID 1087).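 Further: score merges spot fluorescence at 667nm with spot signal to noise ratio.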 Particulars: higher = more signal.
In assay [11] the test system is PRMT1 (protein arginine N-methyltransferase 1). Kind of assay: small molecules binding arginine methyltransferase PRMT1 – biochemical, small-molecule microarray, 635 nm fluorescence, primary screen (AID 1088).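 Further: binding of Prmt1 protein to compounds spotted on small-molecule microarray slides.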 Particulars: higher = more signal.
Assay [12] in a line: growth effects on S. cerevisiae YJM789 – YJM789 clinical isolate, OD600, 24 h, basal, primary screen (AID 1089).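 Further: growth of clinical yeast isolate S. cerevisiae YJM 789 seeded 1000 cells per well; test concentration not given here.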 Particulars: higher = more signal, called active from +8 up or from −8 down.
Assay [13] in a line: S. pombe growth modifiers, basal conditions – strain 972, OD600, 24 h, no modulator, primary screen (AID 1090).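 Further: basal condition with compound alone and no growth modifier present; test concentration not given here.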 Particulars: S. pombe 972 growth, higher = more signal, called active from +8 up or from −8 down.
Assay [14] in a line: budding yeast growth modifiers under rapamycin – strain BY4716, OD600, 96 h, primary screen (AID 1091). Further: test concentration not given here. The following applies: S. cerevisiae BY4716 + rapamycin, higher = more signal, called active from +8 up or from −8 down.
Assay [15] deals with Torsin-1A-interacting protein 2 (Homo sapiens) (UniProt Q8NFQ8). Kind of assay: small molecules binding lysate-expressed LULL1 – cell lysate, human LULL1 lysate, 635/667 nm fluorescence, primary screen (AID 1092).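 Further: probe is lysate of COS7 cells overexpressing human LULL1; score merges per-feature 667 nm fluorescence with signal-to-noise.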 Particulars: small-molecule microarray, hLULL1 lysate binding, 635 nm fluorescence; higher = more signal.
Chain of Torsin-1A-interacting protein 2 (Homo sapiens) (Q8NFQ8 whole entry, looked up): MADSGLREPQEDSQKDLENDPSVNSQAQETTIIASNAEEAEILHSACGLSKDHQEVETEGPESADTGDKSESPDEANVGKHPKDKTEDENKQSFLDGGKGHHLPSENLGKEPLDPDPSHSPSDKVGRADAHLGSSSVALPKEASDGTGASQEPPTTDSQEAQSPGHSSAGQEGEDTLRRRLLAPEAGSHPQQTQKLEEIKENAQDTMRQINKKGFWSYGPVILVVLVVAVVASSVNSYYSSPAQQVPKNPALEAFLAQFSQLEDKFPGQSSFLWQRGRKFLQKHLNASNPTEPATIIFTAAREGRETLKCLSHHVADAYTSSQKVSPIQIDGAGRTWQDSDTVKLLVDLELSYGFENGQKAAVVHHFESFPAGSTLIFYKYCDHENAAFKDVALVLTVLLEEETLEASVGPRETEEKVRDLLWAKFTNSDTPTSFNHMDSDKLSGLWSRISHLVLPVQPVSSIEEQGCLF
Assay [16] in a line: optical density change of DRC41 E. coli – strain DRC41, OD650, 24 h, E. coli filamentation project, primary screen (AID 1093).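 Further: MC1000 strain lacking acrAB efflux and sulA so SOS filamentation is blocked; test concentration not given here.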 The following applies: E. coli DRC41 growth, higher = more signal, called active from +8 up or from −8 down.
Assay [17] is described as follows: probe aLefty2 binding to arrayed compounds – biochemical, biotinylated probe, 635/667 nm fluorescence, primary screen (AID 1094).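 Further: score merges spot fluorescence near 667 nm with spot signal-to-noise ratio.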 The following applies: small-molecule microarray, higher = more signal.
The test system of assay [18] is Noggin (protein binding on small-molecule microarray). Kind of assay: small molecules binding Noggin protein – biochemical, 635/667 nm fluorescence, primary screen (AID 1095).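 Further: score merges 667 nm feature fluorescence with signal to noise over triplicate slides.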 Particulars: 635 nm fluorescence, higher = more signal.
Assay [19] addresses Neurogenic locus notch homolog protein 3 (Homo sapiens) (UniProt Q9UM47). Kind of assay: small molecules binding NOTCH3 protein – biochemical, 635/667 nm fluorescence, primary screen (AID 1096). Particulars: small-molecule microarray, 635 nm fluorescence, higher = more signal.
Assay [20] in a line: probe aEGFR binding to arrayed compounds – biochemical, biotinylated probe, 635/667 nm fluorescence, primary screen (AID 1097).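 Further: probe is a biotinylated anti-EGFR antibody binding compounds printed on slides; score combines fluorescence near 667 nm and signal to noise of each spot.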 Particulars: small-molecule microarray, higher = more signal.

Chain of Neurogenic locus notch homolog protein 3 (Homo sapiens) (Q9UM47 whole entry, looked up): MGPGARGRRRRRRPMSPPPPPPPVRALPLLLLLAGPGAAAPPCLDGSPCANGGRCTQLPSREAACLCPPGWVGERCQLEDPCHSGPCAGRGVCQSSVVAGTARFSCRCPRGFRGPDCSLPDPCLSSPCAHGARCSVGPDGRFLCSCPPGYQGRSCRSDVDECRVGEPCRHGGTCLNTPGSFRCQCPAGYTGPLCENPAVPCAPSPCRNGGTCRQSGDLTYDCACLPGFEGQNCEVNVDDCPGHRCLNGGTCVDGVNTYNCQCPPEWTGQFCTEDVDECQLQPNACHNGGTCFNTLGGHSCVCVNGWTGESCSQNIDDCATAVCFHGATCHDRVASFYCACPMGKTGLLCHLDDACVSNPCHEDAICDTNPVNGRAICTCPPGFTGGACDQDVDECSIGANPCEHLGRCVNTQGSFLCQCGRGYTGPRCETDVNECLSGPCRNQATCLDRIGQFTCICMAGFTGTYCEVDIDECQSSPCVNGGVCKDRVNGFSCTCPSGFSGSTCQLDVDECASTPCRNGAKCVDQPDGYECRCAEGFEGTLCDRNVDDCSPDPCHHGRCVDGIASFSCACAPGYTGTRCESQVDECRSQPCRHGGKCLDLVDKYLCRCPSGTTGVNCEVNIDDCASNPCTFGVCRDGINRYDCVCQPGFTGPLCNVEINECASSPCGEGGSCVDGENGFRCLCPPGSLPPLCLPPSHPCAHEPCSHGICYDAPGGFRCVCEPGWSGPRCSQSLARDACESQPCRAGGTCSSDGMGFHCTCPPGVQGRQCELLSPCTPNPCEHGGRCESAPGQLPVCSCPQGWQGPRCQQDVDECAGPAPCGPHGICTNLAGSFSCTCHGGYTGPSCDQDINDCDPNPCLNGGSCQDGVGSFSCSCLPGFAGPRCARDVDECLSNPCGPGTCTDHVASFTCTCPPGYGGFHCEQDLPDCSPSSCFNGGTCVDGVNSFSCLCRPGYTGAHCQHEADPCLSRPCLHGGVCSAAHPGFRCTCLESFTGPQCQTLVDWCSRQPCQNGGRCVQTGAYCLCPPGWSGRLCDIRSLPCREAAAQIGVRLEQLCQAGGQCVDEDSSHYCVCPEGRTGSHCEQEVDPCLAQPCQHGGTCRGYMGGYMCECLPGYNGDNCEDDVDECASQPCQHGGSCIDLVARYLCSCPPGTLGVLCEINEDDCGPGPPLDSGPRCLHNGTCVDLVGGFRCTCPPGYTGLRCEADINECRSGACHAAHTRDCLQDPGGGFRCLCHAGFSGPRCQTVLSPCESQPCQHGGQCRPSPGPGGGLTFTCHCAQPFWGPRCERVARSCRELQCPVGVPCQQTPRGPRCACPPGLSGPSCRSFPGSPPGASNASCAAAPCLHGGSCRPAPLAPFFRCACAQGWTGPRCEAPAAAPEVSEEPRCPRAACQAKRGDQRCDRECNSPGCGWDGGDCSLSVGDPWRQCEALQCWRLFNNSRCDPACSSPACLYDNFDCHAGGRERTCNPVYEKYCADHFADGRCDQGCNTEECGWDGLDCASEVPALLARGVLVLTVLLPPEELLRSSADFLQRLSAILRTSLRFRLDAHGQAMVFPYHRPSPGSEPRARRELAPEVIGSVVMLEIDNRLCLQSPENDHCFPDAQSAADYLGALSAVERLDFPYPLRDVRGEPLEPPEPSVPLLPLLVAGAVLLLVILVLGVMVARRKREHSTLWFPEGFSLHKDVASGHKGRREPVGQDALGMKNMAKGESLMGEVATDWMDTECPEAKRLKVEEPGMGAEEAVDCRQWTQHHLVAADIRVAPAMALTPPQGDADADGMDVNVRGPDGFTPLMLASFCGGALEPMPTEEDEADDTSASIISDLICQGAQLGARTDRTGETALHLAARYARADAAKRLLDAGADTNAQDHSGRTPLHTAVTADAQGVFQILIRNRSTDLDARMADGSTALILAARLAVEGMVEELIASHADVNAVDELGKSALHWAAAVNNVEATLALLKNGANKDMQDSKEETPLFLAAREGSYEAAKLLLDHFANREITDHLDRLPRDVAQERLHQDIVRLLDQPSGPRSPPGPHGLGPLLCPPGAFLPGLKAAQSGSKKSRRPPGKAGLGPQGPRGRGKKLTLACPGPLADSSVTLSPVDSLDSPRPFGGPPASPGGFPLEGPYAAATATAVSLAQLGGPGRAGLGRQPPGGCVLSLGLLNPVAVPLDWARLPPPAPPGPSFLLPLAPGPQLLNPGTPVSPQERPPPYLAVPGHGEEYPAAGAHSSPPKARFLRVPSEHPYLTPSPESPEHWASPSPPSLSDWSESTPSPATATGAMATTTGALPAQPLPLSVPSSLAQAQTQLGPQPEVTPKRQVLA

In the case of `CN(C)c1ccc(C(O)C2C=CC3C(=O)N(c4ccccc4)C(=O)C3N2Nc2ccccc2F)cc1` (stereo not given), the composite z-score is 0.357 in assay [1]; -0.159 in assay [2]; -0.0422 in assay [3]; 0.208 in [4]; 1.46 in assay [5]; 0.86 in assay [6]. Moreover, the composite z-score was 1.25 in assay [7]; 0.957 in assay [9]; -0.212 in [10]; 1.09 in assay [11]; 2.21 in assay [15]; -0.166 in assay [17]. Further, the composite z-score in assay [18] was -0.318; in assay [19], 0.443; in assay [20], 0.0904. The z-score in assay [8] was 3.64 (inactive); in assay [12], 0.0194 (inactive); in assay [13] it was -13.6 (active); in [14], 1.7 (inactive); in assay [16], -0.457 (inactive).
Take `CC1(C)OCC(C(O)C2=CCCCC2=O)CO1` (stereo not given): the composite z-score in assay [1] was -0.495; in assay [2], 0.547; in [3], -0.0607; in [4] it was 0.54; in assay [5], 0.214; in [6], 0.366. Besides, the composite z-score in assay [7] is 0.979; in assay [9] it was 0.753; in [10], 0.065; in [11], 1.56; in assay [15] it was 0.231; in assay [17], -0.0478. Besides, the figures for the composite z-score in [18], in [19] and in assay [20] were 0.986, 1.06 and 0.0688, respectively. In addition, the z-score in assay [8] is 0.119 (inactive); in assay [12] it was 0.209 (inactive); in assay [13] it was -0.0255 (inactive); in assay [14], 0.856 (inactive); in assay [16] it was -0.449 (inactive).
For `O=C1CCCC=C1C(O)CCOCc1ccccc1` (stereo not given), the composite z-score in [1] is -0.149; in [2], 0.858; in assay [3] it was -0.0753; in [4], 0.0674; in [5], -0.175; in [6], -0.573. The composite z-score in assay [7] is 0.28; in assay [9] it was -0.0364; in assay [10], -0.236; in [11] it was -0.195; in assay [15], -1.08; in assay [17], -0.224. Also, the composite z-score in assay [18] was 0.355; in [19], -0.834; in assay [20], -0.0828. For the same molecule, the z-score in assay [8] is 1.58 (inactive); in assay [12], -0.385 (inactive); in [13], -0.82 (inactive); in assay [14], -1.15 (inactive); in assay [16], -0.546 (inactive).
For `CC(C)C[C@@H]1NC(=O)[C@H]2C[C@@H](C(=O)NCCCCCCN(C)C)[C@@H](c3cccc(OCCO)c3)N2C1=O`, the composite z-score in assay [1] was 0.293; in assay [2] it was 1.55; in assay [3] it was -0.0173; in [4], 0.789; in assay [5], 0.873; in assay [6] it was 0.528. Also, the composite z-score is 0.781 in [7]; 0.256 in [9]; -0.156 in assay [10]; 1.53 in [11]; 2.12 in [15]; 0.173 in [17]. Further, the composite z-score worked out at 1.19 in assay [18], 1.04 in assay [19] and 0.0948 in assay [20]. The z-score in [8] is 3.77 (inactive); in assay [12] it was -1.16 (inactive); in [13], 0.184 (inactive); in assay [14], -0.46 (inactive); in assay [16] it was -0.0145 (inactive).
Consider `[N-]=[N+]=Nc1ccccc1C[C@@]1(C(N)=O)N=C(c2ccc(OCCCO)cc2)O[C@@H]1c1ccccc1`, for which the composite z-score in assay [1] came out at 1.57; in assay [2] it was 0.49; in assay [3], 0.0249; in assay [4] it was 0.296; in [5], 0.975; in assay [6] it was 1.05. The composite z-score was 1.16 in [7]; 0.784 in [9]; -0.181 in assay [10]; 0.683 in assay [11]; 2.06 in [15]; 0.316 in assay [17]. Besides, the composite z-score in [18] was -0.754; in assay [19], 0.156; in [20], -0.0455. Also, the z-score in assay [8] is 1.23 (inactive); in assay [12], -0.501 (inactive); in assay [13] it was -0.371 (inactive); in [14], -0.481 (inactive); in assay [16], 0.0722 (inactive).
Turning to `Cc1ccc(S[C@]2(C(=O)O)CC(=O)N(Cc3ccccc3)[C@@H]2c2ccc(CO)cc2I)cc1`, the composite z-score in assay [1] was 0.481; in assay [2] it was -0.421; in [3], -0.0494; in assay [4], -0.333; in [5], -0.143; in assay [6], 1.8. Also, the composite z-score in assay [7] is 1.03; in [9] it was -0.255; in assay [10] it was -0.0994; in [11], 0.135; in assay [15], 1.28; in assay [17], -0.103. Further, the composite z-score was -0.404 in assay [18], -0.683 in assay [19] and -0.261 in [20]. Moreover, the z-score in assay [8] was -0.406 (inactive); in assay [12], -0.866 (inactive); in [13] it was -1.17 (inactive); in [14], 1.29 (inactive); in assay [16], -0.104 (inactive).
With `CC[C@@H](c1ccccc1)n1c(=O)n2n(c1=O)[C@H]1[C@H](O)[C@@H]3O[C@@H]3C(=NOCC=C(C)CCC=C(C)C)[C@H]1CC2`, the composite z-score was -0.415 in [1]; 0.138 in [2]; -0.102 in [3]; 0.471 in assay [4]; 0.8 in assay [5]; 0.8 in [6]. Besides, the composite z-score was 0.89 in assay [7]; 0.572 in assay [9]; -0.169 in assay [10]; 1.23 in [11]; 1.54 in assay [15]; -0.137 in assay [17]. Moreover, the composite z-score in assay [18] is 1.33; in assay [19] it was 0.955; in assay [20], 0.14. Further, the z-score in [8] was -0.0545 (inactive); in assay [12], 0.676 (inactive); in assay [13] it was 0.052 (inactive); in [14] it was 1.28 (inactive); in assay [16], -0.327 (inactive).
Consider `CCOC(=O)C[C@H]1[C@H](OC(=O)c2cc3ccccc3oc2=O)[C@@H](NC(=O)c2ccc3ccccc3n2)c2cc(OCCCO)ccc2N1C(=O)c1ccccc1`, for which the composite z-score in [1] was -0.189; in assay [2], 0.459; in [3] it was -0.0455; in assay [4], 0.706; in [5] it was 0.302; in assay [6], 0.0269. The composite z-score is 0.736 in assay [7]; 0.353 in assay [9]; -0.383 in assay [10]; 0.5 in assay [11]; 0.413 in assay [15]; -0.0171 in assay [17]. Also, the figures for the composite z-score in assay [18], in [19] and in assay [20] were 0.603, 0.724 and 0.0745, respectively. Also, the z-score in assay [8] was 0.331 (inactive); in assay [12], 0.282 (inactive); in [13], -0.738 (inactive); in assay [14], 0.156 (inactive); in assay [16], 0.471 (inactive).
Take `O=C1O[C@@H](c2ccccc2)[C@@H](c2ccccc2)N2[C@@H](c3ccccc3OCCO)[C@]3(C(=O)Nc4ccc(C#CCCO)cc43)[C@@H](C(=O)O)[C@H]12`: the composite z-score in [1] is -1.32; in assay [2], 0.638; in assay [3], -0.189; in assay [4], 0.798; in assay [5] it was 0.438; in assay [6], 1.84. Further, the composite z-score is 1.36 in [7]; -0.423 in assay [9]; -0.945 in assay [10]; 1.54 in assay [11]; 2.47 in [15]; -0.3 in [17]. In addition, the composite z-score in assay [18] is 0.573; in [19] it was 1.12; in [20] it was -0.352. For the same molecule, the z-score is -1.28 (inactive) in assay [8]; 1.14 (inactive) in [12]; -0.82 (inactive) in [13]; -0.103 (inactive) in [14]; 0.481 (inactive) in [16].
For the molecule `C=C(/C(=C/C[C@H](OC(=O)c1ccncc1)c1ccc(OCCO)cc1)c1cnc2ccccc2c1)C(C)C`, the composite z-score in [1] was -0.185; in [2], 0.727; in assay [3], -0.047; in assay [4] it was 1.09; in [5], 1.29; in assay [6], 0.7. The composite z-score in [7] is 1.13; in assay [9], 0.552; in [10], -0.0296; in assay [11] it was 1.55; in [15], 1.12; in assay [17], -0.0985. In addition, the composite z-score was 1.48 in assay [18], 1.03 in assay [19] and -0.0251 in assay [20]. Moreover, the z-score in assay [8] is 1.66 (inactive); in assay [12], -0.442 (inactive); in [13] it was -1.82 (inactive); in [14], 0.706 (inactive); in assay [16], -0.13 (inactive).

Source of the values: PubChem BioAssay.
